TDP1 cell noCPT: qHTS for Inhibitors of human tyrosyl-DNA phosphodiesterase 1 (TDP1): qHTS in cells in absence of CPT; DT40 Tdp1-/- hTDP1 cells, no CPT, ATP luminescence, 48 h; Potency, µM (doses to about 46.2 µM), for inactives: at the top dose activity change, negative = growth inhibition, usual class: inhibitors; 420,000 tested, 15% active; also: potency is read from the fitted curve at half-maximal effect; nearly all actives have a fitted effect of over 55% in size
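Readout: luminescence from CellTiter-Glo after 30 min in the dark at RT. Cells: DT40 Tdp1-/- with stable hTDP1, 400/well. Exposure: compounds alone, ≥48 hr, 37 °C.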
IL1B secr inh: inflammasome signaling inhibition, IL-1 beta readout; 360,000 tested, 4.7% active; THP-1 LPS/ATP IL-1B secretion, AlphaLISA, 16 h; hits give low values; activity change, % at 57.5 µM; in the data active = activity change below about -50%; inconclusive = mostly about -30% to -49%
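THP-1 cells pretreated 1 hr with compounds (up to 57.5 uM final), then stimulated with LPS (250 ng/mL final) plus ATP (1.25 mM final); secreted IL-1B measured by AlphaLISA after 16 hr, decreased signal indicating inhibition.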
HT1080 IDH1KD tx: toxicity to HT-1080 IDH1 knockdown cells (counter line); 360,000 tested, 2% active; AID 686971; Potency, µM (top dose mostly 46.1 µM), for the others: at the top dose activity, negative = toxicity, usual class: cytotoxic; HT-1080 IDH1 knockdown viability, ATP luminescence, 48 h;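 also: potency is read from the fitted curve at half-maximal effect; 0% = DMSO wells and -100% = cell-free medium wells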
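Cytotoxicity counter-line: IDH1KD HT-1080, 48 h, CellTiter-Glo. Curves classed by r2, magnitude and activity.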
TDP1 cell CPT: DT40-hTDP1 cell growth loss with CPT | Potency, µM (top dose mostly 46.2 µM), without a hit: at the highest dose activity change, negative = growth inhibition, usual class: inhibitors | AID 686979 | chicken DT40 Tdp1-/-;hTDP1 cells + 20 nM CPT, ATP luminescence, 48 h | 420,000 tested, 12% active; also: potency is read from the fitted curve at half-maximal effect; nearly all actives have a fitted effect of over 55% in size
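Chicken DT40 Tdp1-/- cells complemented with human TDP1, 400 cells/well, exposed to compounds plus 20 nM camptothecin for at least 48 h at 37 C; viability read as ATP content by CellTiter-Glo luminescence.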
HT1080-NT tox: kills 2HG-producing HT-1080-NT fibrosarcoma cells; 360,000 tested, 1.6% active; Potency, µM (highest dose often 46.1 µM), for inactives: top-dose activity, negative = less viability, most hits filed as cytotoxic; HT-1080-NT fibrosarcoma viability, CellTiter-Glo ATP luminescence, 48 h;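 also: NT is the 2HG producing partner of a matched IDH1 knockdown line; potency is read from the fitted curve at half-maximal effect; 0% = DMSO-treated cells and -100% = media-only wells without cells; nearly all actives have a fitted effect of over 55% in size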
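Toxicity toward the 2HG-producing NT line was scored as %Activity, normalised to DMSO and no-cell wells, from CellTiter-Glo luminescence after 48 hours' treatment.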
* = called active by the depositor; ? = inconclusive; · = no result shown; [ ] = remark or other dose. Sampled rows, rich in hits. Any-hit rate of the full collection: about 19%. Unless noted, calls follow the shape of the dose curve; as a rule, active = well fitted curve in the direction sought with a large enough effect; inconclusive = small, poorly fitted or top-dose-only effect, or another doubt; inactive = no such curve, though single readings can be large; an effect the other way counts as inactive or inconclusive. Unless noted, % is scaled to controls: 0 for no effect and ±100 for the full control effect.

SMILES	TDP1 cell noCPT	IL1B secr inh	HT1080 IDH1KD tx	TDP1 cell CPT	HT1080-NT tox
COc1cc(NS(=O)(=O)c2csc(C(N)=O)c2)cc(OC)c1	4%	37	6%	-24%	22%
COC(=O)c1ccc(C23CC4(C2)[C@H](CN(C)[C@@H]4c2ccccc2)C3c2ccccc2)cc1 (some centres not stated)	?	11	-6%	?	-5%
CCOc1ccc(CCN2C(=S)N([C@@H](CC(C)C)CN3CCCC3CN3C(=S)NC[C@@H]3Cc3ccc(O)cc3)C[C@@H]2Cc2ccc(O)cc2)cc1 (some centres not stated)	6.5µM*	-71*	?	6.5µM*	?
Cc1ccc(-c2nnn(CC(=O)N(c3cccc(F)c3)C(C(=O)NC3CCCC3)c3ccncc3)n2)o1 (configuration not stated)	-11%	-1	6%	5%	10%
CCCn1c(SCC(=O)Nc2nc3ccccc3s2)nc2c1c(=O)n(C)c(=O)n2C	23µM*	0	-20%	23µM*	-10%
O=C(Nc1ccc(OC(F)(F)F)cc1)N1CCc2nc(NCc3cccc(Oc4ccccc4)c3)ncc2C1	21µM*	-22	23µM*	18µM*	?
CC(C)(C)c1ccc(C(=O)NC(=S)NNC(=O)COc2ccccc2)cc1	16µM*	78	?	13µM*	?
CCN(C(=O)c1cnc(N2CCOCC2)c2ccccc12)c1cc(C)ccc1C	?	·	·	23µM*	·
COc1cc(C(c2c(C)[nH][nH]c2=O)c2c(C)[nH][nH]c2=O)ccc1OC(C)C	-23%	-70*	3%	12%	1%
CC(C)OC(=O)n1c(=S)oc2ccccc21	?	6	-1%	?	-4%
CC(C)Sc1ncc(Cl)c(C(=O)Nc2nnc(C(C)C)s2)n1	-10%	·	·	-21%	·
Brc1ccc2c(c1)CN1CCCC1=N2	21µM*	-8	-18%	13µM*	-12%
CCCCOC(=O)CSc1nc2ccccc2o1	-14%	·	22%	7%	1%
Cc1oc2ccc(O)c(CN(C)Cc3ccccc3)c2c1C(=O)Nc1ccccc1	8.2µM*	·	·	9.2µM*	·
Cc1nnc(N2CCN(c3cccc(Cl)c3)CC2)c2c1nnn2Cc1ccc(F)cc1	?	·	·	-30%	·
CCCCN(c1nc2ccccc2nc1Cl)S(=O)(=O)c1ccc(C)cc1	9.2µM*	8	?	21µM*	-25%
S=c1nc(-c2ccccc2Cl)n(Cc2cccnc2)c2c1CCCC2	-18%	-1	21%	-17%	7%
O=S1(=O)N=C(N/N=C/C=C/c2ccccc2)c2ccccc21	5.8µM*	-4	-12%	?	-8%
CCOC(=O)CC1=C(C(=O)OCC)C(c2cccnc2)C(C#N)=C(N)O1 (configuration not stated)	1%	-13	8%	-1%	5%
COc1cc(NC(=O)c2ccc(F)cc2)c(OC)cc1NC(=O)CN1CCCCC1	16µM*	-68*	-13%	?	-11%
CSc1ncc(Cl)c(C(=O)Nc2nnc(SC)s2)n1	-5%	0	16%	0%	7%
CCOc1ccc(C(C(=O)NC2CCCC2)N(CCCO)C(=O)c2ccc(-c3ccccc3)[nH]2)cc1 (configuration not stated)	18µM*	-21	?	21µM*	?
O=C(OCc1ccccc1)N1CCC2CC1c1cc(-c3ccc4c(c3)OCO4)ccc12 (configuration not stated)	?	9	3%	15µM*	-3%
Cc1nn(Cc2ccccc2)c(C)c1C(=O)OCC(=O)c1cc(C)n(CC(F)(F)F)c1C	26µM*	0	?	26µM*	-11%
O=[N+]([O-])c1cccnc1NCCc1c[nH]c2ccccc12	-2%	3	7%	1%	12%
SMILES	TDP1 cell noCPT	IL1B secr inh	HT1080 IDH1KD tx	TDP1 cell CPT	HT1080-NT tox
COc1ccccc1NS(=O)(=O)c1ccc2oc(SCc3ccc(C#N)cc3)nc2c1	18µM*	-7	-10%	12µM*	0%
Cc1cc(C(=O)N2CCc3ccccc3C2)on1	6%	4	15%	7%	2%
Oc1ccc(-c2c(C3=CCCCC3)sc3ccccc23)cc1	?	25	10%	?	10%
CC(=O)C(=Nc1ccc(Cl)cc1Cl)NNc1cccc(Cl)c1	?	-1	?	?	-29%
OCc1nc2ccccc2n1CCCOc1ccc(Br)cc1	18µM*	-11	-12%	16µM*	-5%
O=C(NNc1nc(-c2ccc(Br)cc2)cs1)c1ccco1	16µM*	-2	?	18µM*	-14%
CCC(CC)C(=O)Nc1nnc(SCC(=O)NC(C)(C)C)s1	-13%	-3	0%	-2%	-5%
O=C(N/N=C/c1ccc(F)cc1)c1cc(-c2ccccn2)nc2ccccc12	-19%	18	-8%	?	-2%
CCNc1nc(NCC)nc(SCCOc2ccc(C)cc2)n1	18µM*	-8	?	21µM*	-13%
COc1ccc(C2C(C(=O)Nc3ccccc3)=C(C)Nc3nc(-c4ccccc4)nn32)c(OC)c1 (configuration not stated)	?	·	·	16µM*	·
COc1cc(S(=O)(=O)NCCc2c(C)[nH]c3ccccc23)c(C)cc1C	18µM*	·	·	18µM*	·
CCSc1ncc(Cl)c(C(=O)Nc2ccccc2)n1	-17%	19	-10%	-27%	4%
CCOC(=O)c1cnc2ccccc2c1NCCc1ccc(OC)c(OC)c1	10µM*	-14	1%	16µM*	1%
Cc1ccc(NC(=O)c2cc(NC(=O)c3ccco3)ccc2N2CCOCC2)cc1	16µM*	-26	-10%	?	-2%
CCc1ccccc1NC(=O)Nc1ccc2c(c1)N(CC)C(=O)c1ccccc1S2	15µM*	·	·	8.2µM*	·
CC1CCc2nc(NC(=O)CN3CCN(Cc4ccc5c(c4)OCO5)CC3)sc2C1 (configuration not stated)	16µM*	?	?	18µM*	?
COc1cccc(C(=O)CC(=O)C(=O)Nc2ccc(C)cc2Cl)c1	?	31	14%	?	5%
COc1ccc(NC(=O)c2cnc(SC)nc2)cc1	12µM*	9	?	15µM*	?
Cc1ccc(OCc2cc(C(=O)NC3CCCCC3)no2)cn1	8.2µM*	19	15µM*	13µM*	?
COc1ccc(-c2csc(N(CCCN(C)C)C(=O)c3ccccc3F)n2)cc1	15µM*	?	-13%	9.2µM*	-17%

Screening data (PubChem)
